These results are taken from PubChem BioAssay (EPA / NIEHS).

Activity calls are given as the source filed them. How the source made its calls: active means hit-call score of the fitted dose curve at least 0.9, where 1 is the maximum; inactive means score below 0.9.

The nature of assay [1]: APR_HepG2_CellCycleArrest_24hr: Apredica 24-hour HepG2 Assay for Cell Cycle Arrest (AID 2282905).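 Further: cell cycle arrest scored as ratio of 2N to 4N nuclear DNA content.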 Particulars: imaging, actives raise or lower the signal. In a few lines: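 HepG2 cells were exposed to compounds at 0.39–200 uM (ten concentrations, duplicate) in 0.5% v/v DMSO for 24 hr. After formaldehyde fixation and Triton permeabilization, Hoechst 33342-stained nuclei were imaged at 20x; DNA content was quantified, with bidirectional fitting against DMSO.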

Assay [2] is described as follows: APR_HepG2_NuclearSize_24hr: Apredica 24-hour HepG2 Assay for Nuclear Size (AID 2282907). Particulars: high-content imaging, actives raise or lower the signal. The procedure, abridged: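 HepG2 human liver cells were exposed for 24 hr to compounds at 0.39–200 uM (ten concentrations, duplicate) in 0.5% v/v DMSO. They were then formaldehyde-fixed, Triton-permeabilized and Hoechst 33342-stained, and nuclear diameter was imaged at 20x. Bidirectional fits were made against DMSO.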

Assay [3] in a line: APR_HepG2_CellLoss_24hr: Apredica 24-hour HepG2 Assay for Cell Loss (AID 2282908).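 On AC50: fit in both directions so a hit may be cell loss or gain.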 To be noted: high-content imaging. In a few lines:
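Compounds were tested at 0.39–200 uM in duplicate with 0.5% v/v DMSO final. Cells were then fixed in 3.7% formaldehyde, Hoechst 33342 nuclei were imaged at 20x by HCS, and cell number was fitted bidirectionally against DMSO.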

A short description of assay [4]: APR_HepG2_MicrotubuleCSK_24hr: Apredica 24-hour HepG2 Assay for Microtubule CSK Stabilty (AID 2282909). To be noted: HepG2 microtubule cytoskeleton imaging, actives raise or lower the signal. The procedure, abridged:
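HepG2 cells exposed 24 h to compounds at 0.39–200 uM (duplicate, 0.5% v/v DMSO final), then fixed, permeabilized and immunostained for alpha-tubulin with Hoechst 33342. Cytoskeleton imaged at 20x; bidirectional fit versus DMSO baseline.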

Assay [5] in a line: APR_HepG2_MitoticArrest_24hr: Apredica 24-hour HepG2 Assay for Mitotic Arrest (AID 2282910). Particulars: high-content imaging, actives raise or lower the signal. The procedure, abridged:
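Compounds are dosed onto HepG2 cells across ten concentrations up to 200 uM for 24 hr. Cells are then fixed in 3.7% formaldehyde, permeabilised, and labelled for phospho-histone H3 and nuclei; images are scored by cell cycle analysis and fitted bidirectionally relative to DMSO.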

Assay [6] in a line: APR_HepG2_MitoMembPot_24hr: Apredica 24-hour HepG2 Assay for Mitochondrial Membrane Potential (AID 2282911). Particulars: imaging, actives raise or lower the signal. The procedure, abridged:
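Mitochondrial membrane potential imaged via MitoTracker Red CMXRos (250 nM, 30 min pre-fixation) in fixed HepG2 cells with Hoechst nuclear identification. Ten concentrations 0.39–200 uM, 24 h treatment, 0.5% DMSO; CCCP as positive control.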

Assay [7] is described as follows: APR_HepG2_MitoMass_24hr: Apredica 24-hour HepG2 Assay for Mitochondrial Mass (AID 2282912). Particulars: high-content imaging, actives raise or lower the signal. The procedure, abridged:
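Human HepG2 liver cells were exposed for 24 hr to compounds at 0.39–200 uM (duplicates, 0.5% v/v DMSO final). They were stained live with 250 nM MitoTracker Red CMXRos for 30 min, fixed in 3.7% formaldehyde, and imaged by HCS fluorescence; signals were fitted bidirectionally against DMSO.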

Assay [8] is described as follows: APR_HepG2_p53Act_24hr: Apredica 24-hour HepG2 Assay for p53 Activation (AID 2282913).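 Further: p53 protein immunofluorescence averaged per cell in HepG2 with Hoechst nuclei.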 Particulars: high-content imaging, actives raise or lower the signal. In a few lines: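 Fluorescence imaging of formaldehyde-fixed HepG2 cells labelled for p53 and with Hoechst, 24 h after dosing (0.39–200 uM, duplicate wells, 0.5% v/v DMSO). Signal fitted in both directions relative to DMSO.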

Assay [9] is described as follows: APR_HepG2_CellCycleArrest_72hr: Apredica 72-hour HepG2 Assay for Cell Cycle Arrest (AID 2282914). Particulars: high-content imaging, actives raise or lower the signal. The procedure, abridged: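 Read-out: nuclear DNA content from Hoechst 33342 high-content imaging (20x, six fields/well) after 3.7% formaldehyde fixation, fitted bidirectionally against DMSO. Treatment was 72 h in HepG2, ten concentrations 0.39–200 uM, duplicate, 0.5% DMSO.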

Assay [10] can be described thus: APR_HepG2_CellLoss_72hr: Apredica 72-hour HepG2 Assay for Cell Loss (AID 2282915). Particulars: high-content imaging. The procedure, abridged:
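Cell number comes from Hoechst 33342-labelled nuclei, imaged at 20x after 3.7% formaldehyde fixation. Dosing was 0.39–200 uM, ten concentrations in duplicate, 0.5% DMSO final, for 72 h. Bidirectional fit relative to DMSO baseline.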

Assay [11] in a line: APR_HepG2_P-H2AX_72hr: Apredica 72-hour HepG2 Assay for H2AX Phosphorylation (AID 2282916).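 Further: phospho-histone H2A.x immunostain intensity per cell marking DNA damage.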 To be noted: imaging, actives raise or lower the signal. In a few lines:
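HepG2 human liver cells were exposed for 72 hr to compounds at 0.39–200 uM (10 concentrations, duplicate per plate) in 0.5% v/v DMSO. Fixed, permeabilized cells were immunolabeled for phospho-histone H2A.x with Hoechst 33342 and imaged by HCS fluorescence; bidirectional fit versus DMSO.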

Assay [12] can be described thus: APR_HepG2_MitoMembPot_72hr: Apredica 72-hour HepG2 Assay for Mitochondrial Membrane Potential (AID 2282917). Particulars: imaging, actives raise or lower the signal. The procedure, abridged:
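Membrane potential read by MitoTracker Red CMXRos (250 nM, 30 min, pre-fixation) fluorescence imaging of HepG2 after 72 hr exposure. Ten concentrations, 0.39–200 uM, duplicate wells, 0.5% DMSO; fitted in both directions against DMSO baseline.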

Assay [13] can be described thus: APR_HepG2_MitoticArrest_72hr: Apredica 72-hour HepG2 Assay for Mitotic Arrest (AID 2282918). To be noted: high-content imaging, actives raise or lower the signal. In a few lines:
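High-content imaging of fixed human HepG2 cells after 72 h compound exposure (0.39–200 uM, duplicates, 0.5% DMSO); mitotic arrest scored from phospho-histone H3 and nuclear Hoechst staining relative to DMSO.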

Assay [14] in a line: APR_HepG2_MicrotubuleCSK_72hr: Apredica 72-hour HepG2 Assay for Microtubule CSK Stabilty (AID 2282919). Particulars: HepG2 microtubule cytoskeleton, high-content imaging, actives raise or lower the signal. The procedure, abridged:
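Read-out is tubulin fluorescence intensity from high-content imaging of HepG2 cells, with nuclei identified by Hoechst 33342. Treatment lasts 72 h at 0.39–200 uM, and curves are fitted bidirectionally against the DMSO negative control.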

Assay [15] can be described thus: APR_HepG2_P-H2AX_24hr: Apredica 24-hour HepG2 Assay for H2AX Phosphorylation (AID 2282920). To be noted: high-content imaging, actives raise or lower the signal. In a few lines:
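High-content imaging of phospho-histone H2A.x immunofluorescence, nuclei counterstained with Hoechst 33342, in fixed HepG2 cells. Compounds ran 0.39–200 uM in duplicate for 24 h, final DMSO 0.5%. Signal change fitted both directions against DMSO.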

Assay [16] in a line: APR_HepG2_StressKinase_72hr: Apredica 72-hour HepG2 Assay for Stress Kinase (AID 2282921). Particulars: HepG2 stress kinase (phospho-c-Jun) imaging, actives raise or lower the signal. The procedure, abridged:
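Cells were exposed for 72 h to ten concentrations (0.39–200 uM, duplicate) at 0.5% v/v DMSO final, then fixed with 3.7% formaldehyde, permeabilized and immunostained for phospho-c-Jun (Cy3 secondary) with Hoechst nuclear counterstain.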

The nature of assay [17]: APR_HepG2_StressKinase_24hr: Apredica 24-hour HepG2 Assay for Stress Kinase (AID 2282922). Particulars: HepG2 stress kinase (phospho-c-Jun) imaging, actives raise or lower the signal. In a few lines:
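HepG2, 24 hr dosing, 0.39–200 uM in duplicate, 0.5% DMSO; formaldehyde fix (3.7%), 0.5% Triton X-100; anti-phospho-c-Jun + Cy3 secondary, Hoechst counterstain; ArrayScan imaging; bidirectional curve fit vs DMSO baseline.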

A short description of assay [18]: APR_HepG2_p53Act_72hr: Apredica 72-hour HepG2 Assay for p53 Activation (AID 2282923).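 Further: average cellular p53 protein immunofluorescence intensity in HepG2 cells.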 To be noted: high-content imaging, actives raise or lower the signal. In a few lines: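 Cells were dosed for 72 hr with compounds at 0.39–200 uM in duplicate (final DMSO 0.5% v/v), then fixed in 3.7% formaldehyde, permeabilized with Triton X-100 and immunostained for p53 (Cy5) with Hoechst 33342 nuclear counterstain.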

Assay [19] in a line: APR_HepG2_MitoMass_72hr: Apredica 72-hour HepG2 Assay for Mitochondrial Mass (AID 2282924).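 Further: MitoTracker Red CMXRos stain intensity per cell imaged as mitochondrial mass.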 To be noted: high-content imaging, actives raise or lower the signal. In a few lines:
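HepG2, 72 hr cmpd, 10 conc 0.39–200 uM in dup, DMSO 0.5% v/v. MitoTracker Red CMXRos 250 nM 30 min pre-fix; formaldehyde 3.7% fix 30 min RT. HCS imaging, gain/loss fit vs DMSO.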

Assay [20] can be described thus: APR_HepG2_NuclearSize_72hr: Apredica 72-hour HepG2 Assay for Nuclear Size (AID 2282925). Particulars: high-content imaging, actives raise or lower the signal. The procedure, abridged:
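HepG2; cpd 0.39–200 uM, 10 conc, duplicate; 72 h; DMSO 0.5% v/v; fix 3.7% formaldehyde 30 min RT; Triton permeabilization; Hoechst 2 ug/mL; HCS imaging 20x; nuclear diameter; gain/loss fit vs DMSO.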

The AC50 is the concentration at which the activity in the assay is half-maximal. With `Cn1cc(-c2ccccc2)c(=O)c(-c2cccc(C(F)(F)F)c2)c1`, the results for the AC50 in [1], in assay [9] and in assay [10] were 57.4 µM (active), 107 µM (active) and 64.3 µM (active), respectively. The compound was classed as inactive in assay [2], in assay [3], in [4], in assay [5], in assay [6] and in assay [7]. The compound was called inactive in [8], in assay [11], in assay [12], in assay [13], in [14] and in assay [15]. Moreover, the outcome in [16], in assay [17], in assay [18], in assay [19] and in assay [20] was inactive.
Turning to `[Cl-].[Cl-].[Hg+2]`, the compound was called inactive in assay [1], in [9], in assay [11], in assay [12], in [16] and in assay [18]. Also, the result in [19] and in assay [20] was inactive. The AC50 in [2] is 31.9 µM (active); in [3] it was 31.3 µM (active); in assay [4], 28.9 µM (active); in assay [5], 23.7 µM (active); in assay [6], 74.4 µM (active); in assay [7], 28 µM (active). The AC50 is 15.7 µM (active) in assay [8]; 20.3 µM (active) in assay [10]; 17.6 µM (active) in assay [13]; 13.2 µM (active) in [14]; 21.5 µM (active) in assay [15]; 19.8 µM (active) in assay [17].
On to `CCN(CC)N=O`, for which the outcome in assay [1], in [2], in [3], in assay [4], in assay [5] and in assay [6] was inactive. Further, the compound was classed as inactive in [7], in [8], in [9], in [10], in [11] and in assay [12]. Besides, the compound was called inactive in assay [13], in assay [14], in [15], in assay [16], in assay [17] and in assay [18]. The compound was called inactive in [19] and in assay [20].
As to `CCCCCCCCCCCCCN1CC(C)OC(C)C1` (stereo not given), the compound was classed as inactive in assay [1], in assay [6], in assay [11], in assay [12], in assay [13] and in assay [14]. Moreover, the result in [16], in assay [17], in assay [18], in [19] and in [20] was inactive. The AC50 in assay [2] is 105 µM (active); in assay [3] it was 91.8 µM (active); in assay [4] it was 166 µM (active); in [5] it was 97.6 µM (active); in assay [7], 189 µM (active); in [8], 66.8 µM (active). Moreover, the AC50 was 70.4 µM (active) in assay [9], 78.9 µM (active) in assay [10] and 76.6 µM (active) in assay [15].
Regarding `ClCCOCCCl`, the compound was called inactive in [1], in assay [2], in assay [3], in [4], in assay [5] and in [6]. Besides, the compound was classed as inactive in assay [7], in assay [8], in assay [9], in assay [10], in assay [11] and in [12]. Further, the result in assay [13], in assay [14], in [15], in assay [16], in assay [17] and in assay [18] was inactive. For the same compound, the call in assay [19] and in [20] was inactive.
Turning to `c1ccc2c(c1)-c1cccc3cccc-2c13`, the result in [1], in [2], in assay [4], in [6], in [7] and in assay [8] was inactive. Also, the result in assay [12], in [14], in assay [15], in assay [16], in assay [17] and in assay [18] was inactive. Moreover, the call in [19] and in assay [20] was inactive. Also, the AC50 in assay [3] was 85.7 µM (active); in [5], 107 µM (active); in [9], 111 µM (active); in assay [10] it was 106 µM (active); in assay [11] it was 108 µM (active); in assay [13] it was 87.1 µM (active).
